Screens as filed in PubChem BioAssay.
Most compounds without a hit are left out; they make up all but 2.8% or so of the library.
SNCA expr inh – SNCA gene expression inhibition; HEK-293 SNCA-luciferase knock-in, luminescence, 24 h; Potency, µM (titrated, usually from 57.2 µM), for inactives: at the highest dose activity change, negative = inhibition, actives largely listed as inhibitors; 0.17% of 140,000 active; AID 1671194;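 note: potency is the fitted concentration of half-maximal effect; plate controls were DMSO cells for no effect and cell-free wells for full effect; nearly all actives have a fitted effect of over 45% in size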
HEK293 viab – cell viability loss counter-screen; HEK-293-SNCA-luc viability, GF-AFC fluorescence, 24 h; Potency, µM (doses to about 57.1 µM), for the others: top-dose activity change, negative = cytotoxicity, hits mostly cytotoxic; 0.12% of 150,000 active;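 note: potency is the fitted concentration of half-maximal effect; 0% = DMSO-treated cells and -100% = medium-only wells without cells; nearly all actives have a fitted effect of over 30% in size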
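HEK-293-SNCA-luc cells (1500/well) plated 24 h, then exposed 24 h to a dilution series; GF-AFC added 30 min at 37C, fluorescence 405/540 nm; normalised to medium-only and DMSO wells, Hill fit.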
IP6K1 inhibitor – IP6K1 kinase inhibition; IP6K1 kinase, ADP-Glo luminescence, 2 h; active compounds read low; 0.81% of 140,000 active; AID 1645851; Q92551; activity change, % (series mostly up to about 58 µM); in the data active = activity change below about -25%; note: % is set by controls: 0 for no effect and ±100 for the full control effect
Target sequence (Q92551 whole entry, looked up): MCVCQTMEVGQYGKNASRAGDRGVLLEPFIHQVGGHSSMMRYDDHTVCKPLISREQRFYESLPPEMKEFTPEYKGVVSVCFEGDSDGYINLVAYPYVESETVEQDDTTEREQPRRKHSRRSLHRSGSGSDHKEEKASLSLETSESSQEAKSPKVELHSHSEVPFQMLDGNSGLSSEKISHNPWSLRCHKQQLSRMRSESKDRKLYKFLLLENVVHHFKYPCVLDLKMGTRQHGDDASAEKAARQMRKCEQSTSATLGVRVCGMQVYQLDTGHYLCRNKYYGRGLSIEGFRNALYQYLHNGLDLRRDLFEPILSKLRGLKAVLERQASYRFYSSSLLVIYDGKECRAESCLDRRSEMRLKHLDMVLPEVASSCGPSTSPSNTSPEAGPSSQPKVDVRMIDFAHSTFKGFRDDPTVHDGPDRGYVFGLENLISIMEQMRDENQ
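ADP-Glo luminescence measures ADP made by human IP6K1 during a 2 h RT reaction with ATP/IP6 (mix at 1.3 mM/130 uM); top library doses 57.5 and 19.1 uM final.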
KDM5B inh – KDM5B demethylase inhibition; KDM5B demethylase, FDH-coupled NADH fluorescence (FDH is formaldehyde dehydrogenase); Potency, µM (top dose mostly 57.7 µM), usual class: inhibitors; 2.6% of 220,000 active; note: potency is the fitted concentration of half-maximal effect; 0% is about no effect; nearly all actives have a fitted effect of over 70% in size
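Coupled FDH/NAD⁺ fluorescence readout. KDM5BΔAP 200 nM final; compound titration, 10 min RT preincubation; substrate mix 12.5 µM H3K4me3, 25 µM 2-OG, 50 µM Fe(II), 100 µM ascorbate, 0.25 mM NAD⁺, 0.25 U/mL FDH; ΔRFU over 30 min.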
Active calls of the source: *; i = inactive; ? = inconclusive; . = no result shown; [ ] = remark or other dose. Unless noted, calls come from the whole dose curve; as a rule, active = well fitted curve in the direction sought with a large enough effect; inconclusive = small, poorly fitted or top-dose-only effect, or another doubt; inactive = no such curve, though single readings can be large; an effect the other way counts as inactive or inconclusive.

SMILES	SNCA expr inh	HEK293 viab	IP6K1 inhibitor	KDM5B inh
N#Cc1cc2c(=O)n(CCc3n[nH]c4c3CCCC4)ccc2[nH]c1=O	-4%	1%	28	32µM*
Cc1ccc(C(=O)NCc2nnc3c(-c4nc(C5CC5)no4)cccn23)cc1C	-12%	1%	6	10µM*
CN1CCN(c2ccc(-c3noc([C@@H]4CCCN4Cc4ccncc4)n3)cn2)CC1	20%[87.6 µM]	4%[87.6 µM]	-6	?
CCOC(=O)c1ccc(NC(=O)C2CC(=O)N(c3n[nH]c4ccccc34)C2)cc1 (stereo unspecified)	-12%	5%	-1	28µM*
COc1ccc(C(=O)N2CCN(C(=O)c3cccc(-c4ccccn4)c3)CC2)cc1	-7%	2%[12.5 µM]	-11	.
Clc1ccc(CN2CCC[C@H]2c2nc(-c3ccc(N4CCOCC4)nc3)no2)cc1	2%[87.6 µM]	-9%[87.6 µM]	25	35µM*
COc1cc2c(cc1OC)C(C[C@H]1CN(C(=O)c3cccn3C)CC[C@H]1CC(=O)O)=NCC2	-27%	8%	2	32µM*
O=C1CC2(CCN(S(=O)(=O)c3cccs3)CC2)Oc2ccccc21	?	-7%	3	18µM*
Cc1cc(C)c(CNC(=O)c2cc(-c3ccccc3)cc3c2OCCN3C)c(=O)[nH]1	-15%[87.6 µM]	4%[87.6 µM]	1	32µM*
Cc1cc(C)c(CNC(=O)c2nc(-c3cccc(O)c3)cc3[nH]ccc23)c(=O)[nH]1	31%[87.6 µM]	?	-15	32µM*
O=C(Nc1ccccc1C(F)(F)F)n1ncc2cc(Cl)ccc21	12%	-2%	-8	i
Cc1ccc(-c2nc(SCc3ncc(-c4ccc(Cl)cc4)o3)n[nH]2)cc1	.	.	.	i
CCn1nc(C(=O)Nc2cc(C(=O)OC)ccc2C)c2ccccc2c1=O	.	.	.	i
Cc1noc(C)c1-c1cc2cc(CO)oc2c(N2CCN(c3ccccn3)CC2)n1	56%[87.6 µM]	-12%[87.6 µM]	16	?
COc1ccc(-c2cc(N3CCCN(C(=O)c4cccc5[nH]ccc45)CC3)n[nH]2)cc1	27%	-8%	13	28µM*
CCNc1ncc(C(=O)N[C@H](c2cccs2)C2CC(O)C2)cn1 (stereo partly specified)	?	2%	13	22µM*
O=C(Nc1ccccc1)N[C@H]1C[C@H]2C(=O)NC[C@@H](CCC(=O)N3CCN(c4ccccn4)CC3)N2C1	6%	4%	11	25µM*
CCn1cnnc1-c1nn(C)c2c1CN(C(=O)c1cc(F)ccc1F)CC2	-16%	4%	7	i
O=C(NCc1ccc(F)cc1)c1nc(-c2ccc(F)cc2)c2ccccn12	9%	-4%	7	32µM*
Cc1nn2c(c1-c1ccccc1-c1ccccc1)N(Cc1ccc(O)cc1)CCC2	?	?	6	28µM*
COc1nc2c(cc1CNC(=O)CC1CCCCC1)C(=O)N(C1CCCC1)C2	-10%	-2%	2	i
CC(C)CN1CCC[C@H]1c1nc(-c2ccnc(NS(C)(=O)=O)c2)no1	?	-8%[87.6 µM]	3	35µM*
O=C(NCc1nnnn1-c1ccccc1)C1NCCc2[nH]cnc21 (stereo unspecified)	8%	5%	31	i
O=C(NCC1CCCO1)c1noc(-c2ccc[nH]c2=O)n1 (stereo unspecified)	-18%	5%	2	28µM*
Cc1ccc(S(=O)(=O)c2nnn3c2nc(N2CCOCC2)c2ccccc23)cc1	8%	8%	-3	79µM*
SMILES	SNCA expr inh	HEK293 viab	IP6K1 inhibitor	KDM5B inh
O=C(CSc1nnc2c3c4c(sc3ncn12)CCCC4)Nc1ccc(Br)cc1	.	.	.	i
COc1ccc2c(c1)CCN=C2C[C@H]1CN(C(=O)c2ccc(F)cc2)CC[C@H]1CC(=O)O	-22%[87.6 µM]	2%[87.6 µM]	-4	?
O=C1CCN(S(=O)(=O)c2ccccc2)CCCC(C(=O)NC2CCCC2)CCN1 (stereo unspecified)	20%	4%	3	i
COc1ccccc1-c1ncc2c(n1)OCCN(c1cccc(C(F)(F)F)c1)C2=O	23%[87.6 µM]	?	-10	32µM*
CCc1ccc(NC(=O)N2CCc3c(c4ccccc4n3C)C2)cc1	30%	5%	-2	28µM*
Cc1ccc(C(=O)CSc2nc3nc[nH]c3c(=O)[nH]2)cc1	.	.	.	i
CCOCCCNC(=O)NCC1Cn2cccc2CN1Cc1ccccc1 (stereo unspecified)	5%	11%	-11	28µM*
COc1ccccc1N1CCCc2ncc(C(=O)Nc3cccc(C(F)(F)F)c3)cc21	11%[87.6 µM]	3%[87.6 µM]	0	32µM*
CC(=O)NCC(=O)N1CC[C@@H]2COCCN(Cc3ccccc3)[C@@H]2C1	1%	-2%	14	i
CCOc1ccccc1C(=O)N1CCC2(CC1)CN(c1ccncn1)CC2CO (stereo unspecified)	-17%	-1%[12.5 µM]	15	i
COc1ccc(-c2cc3nc4c(c(=O)n3[nH]2)CN(C(=O)NCc2ccco2)CC4)cc1	?	1%	11	25µM*
c1cnc2cc(-c3nc(C4CCOC4)no3)ccc2n1 (stereo unspecified)	82%	0%	-10	i
COc1nccnc1NC1CCN(C(=O)Cc2ccccc2F)CC1	-22%	-13%	-3	35µM*
N#Cc1cccc(-c2cn3c(n2)N(C(=O)c2ccccc2F)CCC3)c1	4%	-7%	5	20µM*
COc1ccc(CN(C)Cc2ccncc2C)c(OCC(O)CN2CCCC2)c1 (stereo unspecified)	-23%	-20%	1	?
O=C(O)c1cc2cn(C3CC3)cc2s1	-23%	0%	-13	25µM*
CC(=O)NCCNc1cc(C)c2ccc(Cl)cc2n1	3%	-4%	56	25µM*
COCCN1Cc2ccc(NCc3ccccc3)nc2C(C)(C(=O)N(C)CCOC)C1 (stereo unspecified)	-23%[87.6 µM]	27%[87.6 µM]	8	35µM*
COc1ccc2nc3n(c2c1)[C@@H](CNC(=O)C1CCOCC1)COC3	-3%[87.6 µM]	-14%[87.6 µM]	1	40µM*
CCN(CC)c1cc(CCC(=O)Nc2ccc(OC)c(OC)c2)ccn1	15%	-1%	9	?
OC[C@@H]1CN(c2ccc(-c3nc(-c4cccc(C(F)(F)F)c4)no3)cn2)C[C@H]1CO	-1%	-9%	0	28µM*
COc1cc(F)ccc1-c1cc2c(ccn2Cc2ccncc2)c(N2CCOCC2)n1	-19%[87.6 µM]	0%[87.6 µM]	6	35µM*
